Three molecules from PubChem BioAssay (NCATS) can be followed below.

Values joined by “and” are separate entries in the source; they are usually repeats but may differ in a detail not shown here. Identical values can stand only once. Unmarked numbers belong to inactive results. Records with an inconclusive call do not appear. Active and inactive are the calls of the source. Unless noted, calls come from the whole dose curve; as a rule, active = well fitted curve in the direction sought with a large enough effect; inconclusive = small, poorly fitted or top-dose-only effect, or another doubt; inactive = no such curve, though single readings can be large; an effect the other way counts as inactive or inconclusive.

Assay [1] deals with Cytochrome P450 3A4 (Homo sapiens) (UniProt P08684). The assay is described as follows: qHTS Assay for Inhibitors and Substrates of Cytochrome P450 3A4 (AID 884). Note: potency is the fitted concentration of half-maximal effect; nearly all actives have a fitted effect of over 50% in size. In a few lines: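 20 nM human CYP3A4 with 25 uM Luciferin-PPXE (at KM) in 200 mM KPO4, preincubated 10 min with compound; NADPH regeneration started a 60 min RT reaction. Luciferin detected by luminescence, normalized to 57 uM ketoconazole as full inhibition.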

The target is the same in assay [2]. The assay can be described thus: qHTS Assay for Activators of Cytochrome P450 3A4 (AID 885). Note: nearly all actives have a fitted effect of over 65% in size. In outline:
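Quantitative HTS format: compounds preincubated with 20nM human CYP3A4 and Luciferin-PPXE substrate at KM, reaction started by NADPH regeneration, stopped after 60 min, luciferase luminescence read 20 min later.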
Background: qHTS replaces the single test concentration by a dilution series.

Assay [3] deals with Bile acid receptor (Homo sapiens) (UniProt Q96RI1). The assay can be described thus: qHTS assay for small molecule agonists of farnesoid X receptor signaling (AID 588527; calls by dose curve;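 note: series mostly up to about 77 µM; 0% = vehicle basal and 100% = reference agonist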). As to conditions: HEK293T FXR-UAS-bla, beta-lactamase ratio, 16 h; activation: active compounds read high. In outline:
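Quantitative HTS used FXR-UAS-bla HEK293T cells with 16 h compound incubation at 37 C. EC50 values came from concentration-response curves normalized to chenodeoxycholic acid.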

Assay [4] is described as follows: MultiTox-Fluor Cytotoxicity Assay - LYMP1-001 - Live Cells (AID 947). Note: potency is the fitted concentration of half-maximal effect.
The nature of assay [5]: MultiTox-Fluor Cytotoxicity Assay - LYMP1-002 - Dead Cells (AID 960). Note: potency is the fitted concentration of half-maximal effect; nearly all actives have a fitted effect of over 60% in size. In a few lines:
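Acute cytotoxicity in a human lymphoblastoid line is scored as rising dead-cell protease signal after 16 hr exposure at 37 C, measured fluorometrically (485/520).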

Assay [6] is described as follows: MultiTox-Fluor Cytotoxicity Assay - LYMP1-003 - Dead Cells (AID 961). Note: potency is the fitted concentration of half-maximal effect; nearly all actives have a fitted effect of over 70% in size. In a few lines:
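Acute toxicity is scored as increased dead-cell protease activity in human lymphoblastoid LYMP1-003 cells after 16 h compound exposure in complete culture medium. Activity is normalized to DMSO basal and 15 uM tetraoctylammonium bromide as full response.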

Assay [7] is described as follows: MultiTox-Fluor Cytotoxicity Assay - LYMP1-003 - Live Cells (AID 962).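 Note: potency is the fitted concentration of half-maximal effect; cells exposed to compound for 16 hours at 37 °C.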 In a few lines: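 Cells plated at 2500 per well and incubated 5 hr; compounds added and incubated 16 hr at 37 C; MultiTox-Fluor reagent added for 60 min at room temperature; fluorescence of liberated AFC measured at 405/510 nm.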
The nature of assay [8]: Cell Viability - LYMP1-003 - Assay at 24 hr (AID 963). Note: potency is the fitted concentration of half-maximal effect. In a few lines:
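Acute toxicity in LYMP1-003 lymphoblastoid cells: 24 hr compound treatment at 37 C, ATP measured with CellTiter-Glo after 30 min at room temperature. AC50 derived by fitting the Hill equation to qHTS titrations.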

The nature of assay [9]: Cell Viability - LYMP1-003 - Assay at 40 hr (AID 964). Note: potency is the fitted concentration of half-maximal effect; nearly all actives have a fitted effect of over 60% in size. In a few lines: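 This qHTS cytotoxicity screen treats human lymphoblastoid cells (LYMP1-003) with compounds for 40 hr and quantifies cellular ATP via luciferase luminescence.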
Assay [10] can be described thus: Cell Viability - LYMP2-004 (AID 966). Note: potency is the fitted concentration of half-maximal effect; nearly all actives have a fitted effect of over 65% in size. In a few lines: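 Acute toxicity is scored as a concentration-dependent drop in intracellular ATP, quantified by luciferase luminescence, in human lymphoblastoid cells exposed to compound for 24 hr. AC50 derives from Hill-equation modelling.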
The nature of assay [11]: Cell Viability - LYMP2-005 (AID 967). Note: potency is the fitted concentration of half-maximal effect. In outline: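 qHTS viability screen in LYMP2-005 cells: 24 h at 37 C with compound, ATP luminescence via CellTiter-Glo, AC50 from Hill curves.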
The nature of assay [12]: Cell Viability - LYMP2-013 (AID 970). Note: potency is the fitted concentration of half-maximal effect; nearly all actives have a fitted effect of over 55% in size. In outline: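 Acute toxicity was measured in human lymphoblastoid cells (2500/well) exposed to compound titrations for 24 hr, with ATP luminescence (CellTiter-Glo) as read-out and AC50 fitted by Hill equation.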
Assay [13] in a line: Cell Viability - LYMP2-017 (AID 972).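 Note: potency is the fitted concentration of half-maximal effect; cells exposed to compound for 24 hours at 37 °C; nearly all actives have a fitted effect of over 55% in size.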 In outline: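 Steps: plate 2500 lymphoblastoid cells per well; incubate 5 hr at 37 C; add compound across a concentration series and incubate 24 hr at 37 C; add CellTiter-Glo and read luminescence after 30 min at room temperature; fit Hill curves for AC50.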
Assay [14] in a line: Cell Viability - LYMP2-019 (AID 973). Note: potency is the fitted concentration of half-maximal effect; nearly all actives have a fitted effect of over 55% in size. In outline: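 Cells plated at 2500/well and allowed 5 hr at 37 C before compound addition. After 24 hr incubation, CellTiter-Glo reagent was added, plates sat 30 min at room temperature, and luminescence was recorded.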
Assay [15] can be described thus: Cell Viability - LYMP2-021 (AID 974).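 Note: potency is the fitted concentration of half-maximal effect; compound exposure lasts 24 hours at 37 °C; nearly all actives have a fitted effect of over 55% in size.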 In outline:
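Concentration-response cytotoxicity in a human lymphoblastoid line: 24 hr treatment at 37 C in complete culture medium, tetraoctylammonium bromide as positive control, luminescent ATP quantitation as viability measure.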

The nature of assay [16]: Cell Viability - LYMP2-025 (AID 976). Note: potency is the fitted concentration of half-maximal effect. In outline:
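In qHTS format, LYMP2-025 lymphoblastoid cells in complete culture medium received compound for 24 hr; ATP-based CellTiter-Glo signal gave viability, with AC50 derived by Hill equation.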

A short description of assay [17]: Cell Viability - LYMP2-002 (AID 977).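 Note: potency is the fitted concentration of half-maximal effect; compound exposure lasted 24 h at 37 °C.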 In outline:
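Cytotoxicity is scored as concentration-dependent loss of cellular ATP in a human lymphoblastoid line after 24 hr compound treatment at 37 C. AC50 is obtained by modelling concentration-response data with the Hill equation.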

A short description of assay [18]: Cell Viability - LYMP2-006 (AID 978). Note: potency is the fitted concentration of half-maximal effect; nearly all actives have a fitted effect of over 60% in size. In outline:
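Concentration-dependent loss of intracellular ATP in a human lymphoblastoid line after 24 hr treatment at 37 C was measured by CellTiter-Glo luminescence, with AC50 values obtained from standard Hill-equation modelling.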

Assay [19] is described as follows: Cell Viability - LYMP2-007 (AID 979).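 Note: potency is the fitted concentration of half-maximal effect; cells exposed to compound for 24 h before reading; nearly all actives have a fitted effect of over 60% in size.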 In a few lines: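 Acute toxicity is scored as a concentration-dependent fall in intracellular ATP in human lymphoblastoid cells treated 24 hr at 37 C, measured by luciferase luminescence; Hill-equation modelling yields AC50.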
A short description of assay [20]: Cell Viability - LYMP2-008 (AID 980). In outline: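 Acute cytotoxicity is scored as concentration-dependent loss of cellular ATP in a human lymphoblastoid line after 24 hr treatment at 37 C. ATP is quantified by luciferase luminescence.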
Assay [21] is described as follows: Cell Viability - LYMP2-012 (AID 982).
Assay [22] in a line: Cell Viability - LYMP2-016 (AID 984). In outline: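 Acute toxicity in a Coriell human lymphoblastoid line is scored as loss of intracellular ATP over 24 h of treatment in complete medium. CellTiter-Glo signal is fitted across concentrations with the Hill equation to give AC50.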
Assay [23] in a line: Cell Viability - LYMP2-018 (AID 985).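 Note: potency is the fitted concentration of half-maximal effect; compound exposure lasted 24 hr at 37 °C; nearly all actives have a fitted effect of over 50% in size.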 In outline:
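Acute cytotoxicity is scored as a concentration-dependent drop in intracellular ATP after 24 hr exposure of the lymphoblastoid line in complete culture medium, measured by luciferase luminescence. Potency is expressed as AC50 from Hill modelling.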

The nature of assay [24]: Cell Viability - LYMP2-020 (AID 986). In outline:
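Acute cytotoxicity in a human lymphoblastoid line is scored as a concentration-dependent fall in cellular ATP after 24 hr at 37 C in complete medium. The positive control is tetraoctylammonium bromide, and potency is given as Hill-fit AC50.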

Assay [25] in a line: Cell Viability - LYMP2-026 (AID 989). Note: potency is the fitted concentration of half-maximal effect; nearly all actives have a fitted effect of over 50% in size. In outline: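 Concentration-dependent loss of intracellular ATP in human lymphoblastoid cells after 24 hr at 37 C, quantified by luciferase luminescence. AC50 derived from standard Hill equation.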
The nature of assay [26]: Cell Viability - LYMP1-002 - Assay at 40 hr (AID 994). In outline: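 Viability in the human lymphoblastoid line was measured as intracellular ATP via CellTiter-Glo after 40 hr compound exposure. Tetraoctylammonium bromide served as positive control.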
A short description of assay [27]: qHTS assay for small molecule antagonists of the retinoid-related orphan receptor gamma (ROR-gamma) signaling pathway - cell viability counter screen (AID 720652; active = well fitted curve in the direction sought with a large enough effect in the repeat runs; an effect the other way counts as inactive or inconclusive;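 note: potency is the fitted concentration of half-maximal effect; compound exposure lasted 16 hr before ATP read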). In a few lines: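 Cytotoxicity is quantified via intracellular ATP (CellTiter-Glo luminescence) in doxycycline-induced CHO ROR response element-luciferase reporter cells treated with compound for 16 hr at 37 C, 5% CO2.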

Assay [28] in a line: qHTS assay for small molecule agonists of the antioxidant response element (ARE) signaling pathway measured by Nrf2-dependant transcriptional activity - cell viability counter screen (AID 720653; active = well fitted curve in the direction sought with a large enough effect in the repeat runs; an effect the other way counts as inactive or inconclusive; note: potency is the fitted concentration of half-maximal effect). As to conditions: ARE-bla HepG2 viability, CellTiter-Glo ATP luminescence, 16 h; max response: active compounds read low. In outline:
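Cytotoxicity counter screen: intracellular ATP quantified by CellTiter-Glo luminescence in the same ARE-bla HepG2 plates, after 16 h compound exposure and a 2 h beta-lactamase substrate step.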

The target of assay [29] is Peroxisome proliferator-activated receptor gamma (Homo sapiens) (UniProt P37231). The assay can be described thus: qHTS assay for small molecule agonists of peroxisome proliferator-activated receptor gamma signaling (AID 588536; active = well fitted curve in the direction sought with a large enough effect in the signal ratio, with a control signal flat, not every such curve was filed as active; the % refers to the signal ratio;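 note: 0% = DMSO basal wells and 100% = rosiglitazone at 2 µM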). In outline: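 HEK293 UAS-bla reporter line, 1% charcoal/dextran FBS; titration, 16 h, 37 C; CCF4 loading 2 h RT; fluorescence 460/530 nm. Normalized to rosiglitazone 2 uM = 100%, DMSO = 0%.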

The target in assay [30] is Vitamin D3 receptor (Homo sapiens) (UniProt P11473). The assay can be described thus: qHTS assay for small molecule agonists of vitamin D receptor signaling (AID 588543; calls by dose curve;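 note: 0% = DMSO basal and 100% = reference agonist control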). In a few lines:
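qHTS in agonist mode: compound titrations stimulate a VDR-driven β-lactamase reporter in HEK293T cells over 16 h at 37 °C. Response normalized to 50 nM 1α,25-dihydroxyvitamin D3 = 100%, DMSO = 0%; Hill fitting gives EC50 and maximal response.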

A short description of assay [31]: qHTS assay for small molecule activators of the p53 signaling pathway (AID 651743; active = well fitted activation curve with a large enough effect in the signal ratio, not every such curve was filed as active; the % refers to the signal ratio; note: potency is the fitted concentration of half-maximal effect). As to conditions: HCT-116 p53RE-bla, beta-lactamase FRET ratio, 16 h; activation: active compounds read high. In outline: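 Screen for p53 pathway agonists uses stably transfected p53RE-bla HCT-116 cells, 4,000 per well, treated 16 h at 37 C with compounds in DMSO.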
A short description of assay [32]: qHTS assay for small molecule activators of the nuclear factor-kappa B (NF-kB) signaling pathway (AID 651749; active = well fitted activation curve with a large enough effect in the signal ratio; the % refers to the signal ratio; note: series mostly up to about 77 µM; % of control where 0% means no effect). Particulars: NF-kB-bla ME-180 cells, beta-lactamase FRET ratio, 16 h; activation: active compounds read high. In a few lines: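 Stably transfected ME-180 line; NF-kB response element upstream of beta-lactamase. Treatment: compound or DMSO, 16 hr. Detection: fluorescent FRET substrate.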

Assay [33] in a line: qHTS assay for environmental chemicals that activate the Aryl hydrocarbon Receptor (AhR) signaling pathway (AID 651777). Note: % of control where 0% means no effect; nearly all actives have a fitted effect of over 15% in size. Particulars: 1A2-DRE human hepatoma cells, luciferase, 24 h; activation: active compounds read high. In a few lines: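 1A2-DRE human hepatoma reporter line; 1,200 cells/well; cmpd or DMSO 24 h, 37 C/5% CO2; One-Glo 30 min RT; luciferase lum.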
Assay [34] addresses Peroxisome proliferator-activated receptor alpha (Homo sapiens) (UniProt Q07869). The assay is described as follows: qHTS assay for small molecule agonists of the peroxisome proliferator-activated receptor alpha (PPARalpha) signaling pathway (AID 651778). Note: % of control where 0% means no effect. Particulars: PathHunter PPARalpha complementation, chemiluminescence, 6 h; max response: active compounds read high. In a few lines: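 Chemiluminescence from complemented enzyme reported PPARalpha activation in cells after 6 hr of compound treatment at 37 C. The detection reagent was incubated for 60 min at room temperature, and compounds were scored as agonists.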

Assay [35] in a line: qHTS assay for cell viability of HEK293 cells (AID 743288). Note: % is set by controls: 0 for no effect and ±100 for the full control effect; nearly all actives have a fitted effect of over 50% in size. Particulars: ATP luminescence (CellTiter-Glo), 18 h; max response: active compounds read low. In a few lines:
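The Tox21 protocol used parental HEK293 cells treated for 18 h at 37 C with compounds delivered by pintool; ATP-coupled luminescence after 30 min at room temperature gave viability.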

Bile acid receptor (Homo sapiens), sequence (Q96RI1 whole entry, looked up): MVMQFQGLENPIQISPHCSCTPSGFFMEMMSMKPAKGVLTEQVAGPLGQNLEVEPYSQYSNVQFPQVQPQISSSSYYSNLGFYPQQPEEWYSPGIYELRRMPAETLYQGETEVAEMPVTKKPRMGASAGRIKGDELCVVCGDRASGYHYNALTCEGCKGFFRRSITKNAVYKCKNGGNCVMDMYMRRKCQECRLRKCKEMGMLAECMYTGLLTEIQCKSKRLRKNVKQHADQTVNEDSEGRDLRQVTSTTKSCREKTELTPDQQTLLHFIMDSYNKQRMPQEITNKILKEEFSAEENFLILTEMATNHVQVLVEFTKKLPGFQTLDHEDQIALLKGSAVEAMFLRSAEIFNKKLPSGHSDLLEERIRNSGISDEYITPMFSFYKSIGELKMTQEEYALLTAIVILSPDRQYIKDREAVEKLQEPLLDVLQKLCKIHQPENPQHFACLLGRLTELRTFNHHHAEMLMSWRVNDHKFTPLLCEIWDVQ
Cytochrome P450 3A4 (Homo sapiens), sequence (P08684 whole entry, looked up): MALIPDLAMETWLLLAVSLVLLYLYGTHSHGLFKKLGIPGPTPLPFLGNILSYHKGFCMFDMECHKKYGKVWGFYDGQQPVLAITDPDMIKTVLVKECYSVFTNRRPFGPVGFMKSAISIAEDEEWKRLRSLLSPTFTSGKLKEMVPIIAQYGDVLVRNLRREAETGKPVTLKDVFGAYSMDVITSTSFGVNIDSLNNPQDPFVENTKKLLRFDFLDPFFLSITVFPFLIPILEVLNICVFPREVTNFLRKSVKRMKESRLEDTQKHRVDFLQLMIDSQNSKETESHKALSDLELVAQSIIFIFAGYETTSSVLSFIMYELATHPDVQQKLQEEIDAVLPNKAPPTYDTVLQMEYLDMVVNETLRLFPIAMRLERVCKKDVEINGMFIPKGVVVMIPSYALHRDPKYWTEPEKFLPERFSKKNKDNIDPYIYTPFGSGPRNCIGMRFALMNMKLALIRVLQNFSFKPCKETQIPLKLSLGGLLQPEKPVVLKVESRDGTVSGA
Peroxisome proliferator-activated receptor alpha (Homo sapiens), sequence (Q07869 whole entry, looked up): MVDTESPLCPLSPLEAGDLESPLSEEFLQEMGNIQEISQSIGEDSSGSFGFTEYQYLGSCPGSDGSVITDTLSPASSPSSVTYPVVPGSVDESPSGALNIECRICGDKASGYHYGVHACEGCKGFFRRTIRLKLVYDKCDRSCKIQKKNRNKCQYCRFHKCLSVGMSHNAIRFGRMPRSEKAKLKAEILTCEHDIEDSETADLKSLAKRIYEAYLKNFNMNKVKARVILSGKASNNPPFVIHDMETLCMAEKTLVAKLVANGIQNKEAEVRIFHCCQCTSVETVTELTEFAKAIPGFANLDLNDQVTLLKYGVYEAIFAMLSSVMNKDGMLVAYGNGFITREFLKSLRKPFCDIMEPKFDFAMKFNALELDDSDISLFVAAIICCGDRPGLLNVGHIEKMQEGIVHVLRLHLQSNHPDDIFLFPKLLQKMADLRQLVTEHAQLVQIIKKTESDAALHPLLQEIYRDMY
Peroxisome proliferator-activated receptor gamma (Homo sapiens), sequence (P37231 whole entry, looked up): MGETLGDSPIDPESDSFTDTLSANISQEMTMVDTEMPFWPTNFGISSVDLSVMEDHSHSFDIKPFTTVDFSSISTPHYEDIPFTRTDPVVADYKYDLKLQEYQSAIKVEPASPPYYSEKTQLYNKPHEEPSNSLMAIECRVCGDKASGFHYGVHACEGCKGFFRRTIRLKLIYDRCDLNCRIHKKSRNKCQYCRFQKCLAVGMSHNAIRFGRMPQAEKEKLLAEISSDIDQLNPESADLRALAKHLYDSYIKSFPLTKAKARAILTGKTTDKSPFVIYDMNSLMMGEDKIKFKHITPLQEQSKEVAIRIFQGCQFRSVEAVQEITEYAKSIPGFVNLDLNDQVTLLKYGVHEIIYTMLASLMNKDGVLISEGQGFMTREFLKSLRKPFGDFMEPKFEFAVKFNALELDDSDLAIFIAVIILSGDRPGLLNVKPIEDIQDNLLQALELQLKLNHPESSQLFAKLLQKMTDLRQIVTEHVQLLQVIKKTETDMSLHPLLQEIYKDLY
Vitamin D3 receptor (Homo sapiens), sequence (P11473 whole entry, looked up): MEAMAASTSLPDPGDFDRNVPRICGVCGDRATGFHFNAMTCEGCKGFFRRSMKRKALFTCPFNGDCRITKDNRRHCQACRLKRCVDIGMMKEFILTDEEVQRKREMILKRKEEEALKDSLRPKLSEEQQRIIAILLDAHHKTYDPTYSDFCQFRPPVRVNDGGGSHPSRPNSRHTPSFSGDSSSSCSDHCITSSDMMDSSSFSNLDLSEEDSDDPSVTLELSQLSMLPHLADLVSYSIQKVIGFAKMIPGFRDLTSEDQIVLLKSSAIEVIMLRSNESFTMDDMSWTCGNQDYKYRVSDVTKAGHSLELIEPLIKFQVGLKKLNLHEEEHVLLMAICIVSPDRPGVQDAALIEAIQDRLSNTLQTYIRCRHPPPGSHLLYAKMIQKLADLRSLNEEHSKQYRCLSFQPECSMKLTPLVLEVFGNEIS

Turning to `CC1(C)CC(N=C=O)CC(C)(CN=C=O)C1` (stereo not drawn), the Potency in assay [1] was 25.1 µM (active). Also, in assay [2], the Potency result was “inactive”. The activation in assay [3] was -0.574% and 2.35%.

As to `CC/C(=C(\c1ccccc1)c1ccc(OCCN(C)C)cc1)c1ccc(O)cc1`, the Potency result in [2] was “inactive”. Also, the Potency in assay [4] was 50.1 µM (active); in assay [5], 31.6 µM (active); in assay [6], 50.1 µM (active); in assay [7], 50.1 µM (active); in [8], 50.1 µM (active); in assay [9], 50.1 µM (active). The Potency in assay [10] is 50.1 µM (active); in [11], 50.1 µM (active); in [12] it was 50.1 µM (active); in assay [13] it was 39.8 µM (active); in [14], 50.1 µM (active); in assay [15], 50.1 µM (active). The Potency in assay [16] is 50.1 µM (active); in assay [17] it was 50.1 µM (active); in assay [18] it was 39.8 µM (active); in assay [19], 50.1 µM (active); in assay [20], 50.1 µM (active); in [21], 50.1 µM (active). For the same molecule, the Potency was 50.1 µM (active) in assay [22]; 39.8 µM (active) in assay [23]; 50.1 µM (active) in assay [24]; 39.8 µM (active) in assay [25]; 50.1 µM (active) in assay [26]; 75 µM (active) in assay [27]. For the same molecule, the Potency in [28] is 70.8 µM (active). Besides, the activation in assay [3] is 1.2%.

On to `Cc1ccc(-c2c(Cl)nc(C#N)n2S(=O)(=O)N(C)C)cc1`, for which the activation in [3] was 4.98%; in [32], 2.86%; in assay [33], 12.8%. The Potency result in [29] is “inactive”. Moreover, the molecule was classed as inactive in [30]. Besides, the Potency in assay [31] is 28.2 µM (active). For the same molecule, the max response in assay [34] is 15.7%; in assay [35] it was -15.9%.
